Test results taken from the supplement of paper PMC4466140.

B1: unnamed (peptide)
chain: NFLRLLIGLPSQNEL

These binders were tested against AgAbp1 (assay: SPOT peptide array binding signal intensity (averaged, normalized) (arbitrary units (background-subtracted, floor 0; scale differs between SH3 domains)); higher = stronger binding of the SH3 domain to the peptide).
In short: (§1)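 E. coli BL21(DE3) was used to express GST-fused SH3 domains from four yeast species, which were then purified on glutathione Sepharose. These were incubated at 10 μg/ml in TBS-based blocking buffer overnight at 4°C on cellulose membranes carrying synthetic 15-mer peptides, in which cysteines were replaced by serines. Binding signal is the replicate average of normalized, background-subtracted spot intensity, in arbitrary units that differ between domains.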

Row | Binder | SPOT peptide array binding signal intensity
1 | B1 | ≤ 0

What follows are binders tested against AgBbc1 in the same assay as above.
In short: as §1

Row | Binder | SPOT peptide array binding signal intensity
2 | B1 | 4.25

What follows are binders tested against AgBem1-D1 in the same assay as above.
In short: as §1

Row | Binder | SPOT peptide array binding signal intensity
3 | B1 | 132

The binders below were run against AgBzz1-D1 in the same assay as above.
In short: as §1

Row | Binder | SPOT peptide array binding signal intensity
4 | B1 | 17.5

The binders below were run against AgBzz1-D2 in the same assay as above.
In short: as §1

Row | Binder | SPOT peptide array binding signal intensity
5 | B1 | 6.5

Each binder was assayed against AgCyk3 in the same assay as above.
In short: as §1

Row | Binder | SPOT peptide array binding signal intensity
6 | B1 | 3.5

These binders were tested against AgFus1 in the same assay as above.
In short: as §1

Row | Binder | SPOT peptide array binding signal intensity
7 | B1 | 950

The binders below were run against AgHof1 in the same assay as above.
In short: as §1

Row | Binder | SPOT peptide array binding signal intensity
8 | B1 | 31.5

The binders below were run against AgHse1 in the same assay as above.
In short: as §1

Row | Binder | SPOT peptide array binding signal intensity
9 | B1 | 2760

The binders below were run against AgLsb1 in the same assay as above.
In short: as §1

Row | Binder | SPOT peptide array binding signal intensity
10 | B1 | ≤ 0

These binders were tested against AgLsb4 in the same assay as above.
In short: as §1

Row | Binder | SPOT peptide array binding signal intensity
11 | B1 | 248

These binders were tested against AgMyo5 in the same assay as above.
In short: as §1

Row | Binder | SPOT peptide array binding signal intensity
12 | B1 | 2.75

What follows are binders tested against AgNbp2 in the same assay as above.
In short: as §1

Row | Binder | SPOT peptide array binding signal intensity
13 | B1 | 39

Each binder was assayed against AgRvs167 in the same assay as above.
In short: as §1

Row | Binder | SPOT peptide array binding signal intensity
14 | B1 | 2

Each binder was assayed against AgSho1 in the same assay as above.
In short: as §1

Row | Binder | SPOT peptide array binding signal intensity
15 | B1 | 263

These binders were tested against AgSla1-D1-D2 in the same assay as above.
In short: as §1

Row | Binder | SPOT peptide array binding signal intensity
16 | B1 | 50

Each binder was assayed against AgSla1-D3 in the same assay as above.
In short: as §1

Row | Binder | SPOT peptide array binding signal intensity
17 | B1 | 4.5

The binders below were run against CaAbp1-D1 in the same assay as above.
In short: as §1

Row | Binder | SPOT peptide array binding signal intensity
18 | B1 | ≤ 0

The binders below were run against CaAbp1-D2 in the same assay as above.
In short: as §1

Row | Binder | SPOT peptide array binding signal intensity
19 | B1 | ≤ 0

What follows are binders tested against CaBbc1 in the same assay as above.
In short: as §1

Row | Binder | SPOT peptide array binding signal intensity
20 | B1 | ≤ 0

These binders were tested against CaBem1-D1 in the same assay as above.
In short: as §1

Row | Binder | SPOT peptide array binding signal intensity
21 | B1 | ≤ 0

What follows are binders tested against CaBzz1-D1 in the same assay as above.
In short: as §1

Row | Binder | SPOT peptide array binding signal intensity
22 | B1 | 39

What follows are binders tested against CaBzz1-D2 in the same assay as above.
In short: as §1

Row | Binder | SPOT peptide array binding signal intensity
23 | B1 | 37

These binders were tested against CaCyk3 in the same assay as above.
In short: as §1

Row | Binder | SPOT peptide array binding signal intensity
24 | B1 | 4

These binders were tested against CaFus1 in the same assay as above.
In short: as §1

Row | Binder | SPOT peptide array binding signal intensity
25 | B1 | 2560

Each binder was assayed against CaHof1 in the same assay as above.
In short: as §1

Row | Binder | SPOT peptide array binding signal intensity
26 | B1 | 1.5

What follows are binders tested against CaHse1 in the same assay as above.
In short: as §1

Row | Binder | SPOT peptide array binding signal intensity
27 | B1 | 156

The binders below were run against CaLsb1 in the same assay as above.
In short: as §1

Row | Binder | SPOT peptide array binding signal intensity
28 | B1 | 2.5

The binders below were run against CaLsb4 in the same assay as above.
In short: as §1

Row | Binder | SPOT peptide array binding signal intensity
29 | B1 | 3

What follows are binders tested against CaMyo5 in the same assay as above.
In short: as §1

Row | Binder | SPOT peptide array binding signal intensity
30 | B1 | 8.25

The binders below were run against CaNbp2 in the same assay as above.
In short: as §1

Row | Binder | SPOT peptide array binding signal intensity
31 | B1 | 259

The binders below were run against CaRvs167 in the same assay as above.
In short: as §1

Row | Binder | SPOT peptide array binding signal intensity
32 | B1 | 72

These binders were tested against CaRvs167-3 in the same assay as above.
In short: as §1

Row | Binder | SPOT peptide array binding signal intensity
33 | B1 | 143

These binders were tested against CaSho1 in the same assay as above.
In short: as §1

Row | Binder | SPOT peptide array binding signal intensity
34 | B1 | 731

The binders below were run against CaSla1-D1-D2 in the same assay as above.
In short: as §1

Row | Binder | SPOT peptide array binding signal intensity
35 | B1 | ≤ 0

The binders below were run against CaSla1-D3 in the same assay as above.
In short: as §1

Row | Binder | SPOT peptide array binding signal intensity
36 | B1 | 41.2

The binders below were run against ScAbp1 in the same assay as above.
In short: as §1

Row | Binder | SPOT peptide array binding signal intensity
37 | B1 | ≤ 0
